This passage reports binding signal results from paper PMC5700166.

Common to all, as to experiment: protein-binding microarray (PBM); PBM: ~300 nM protein, 6 mM HEPES pH 7.8, 80 mM KCl, 0.5 mM EDTA, 0.5 mM EGTA, 6% glycerol, 35 ng/ul poly-dIdC, 1% milk, 1 h, room temperature; Ap Aiptasia and Nv Nematostella (sea anemones) / Co Capsaspora / Aq Amphimedon (sponge) / Dm Drosophila / Hu human; RHD is the Rel homology domain; high values mean tight binding
Settings in all cases: dsDNA, one strand shown

The target in one assay is T1, GST-Ap-NF-kB RHD (Exaiptasia pallida (Aiptasia), UniProt A0A913YAJ5 2-422).
T1 sequence: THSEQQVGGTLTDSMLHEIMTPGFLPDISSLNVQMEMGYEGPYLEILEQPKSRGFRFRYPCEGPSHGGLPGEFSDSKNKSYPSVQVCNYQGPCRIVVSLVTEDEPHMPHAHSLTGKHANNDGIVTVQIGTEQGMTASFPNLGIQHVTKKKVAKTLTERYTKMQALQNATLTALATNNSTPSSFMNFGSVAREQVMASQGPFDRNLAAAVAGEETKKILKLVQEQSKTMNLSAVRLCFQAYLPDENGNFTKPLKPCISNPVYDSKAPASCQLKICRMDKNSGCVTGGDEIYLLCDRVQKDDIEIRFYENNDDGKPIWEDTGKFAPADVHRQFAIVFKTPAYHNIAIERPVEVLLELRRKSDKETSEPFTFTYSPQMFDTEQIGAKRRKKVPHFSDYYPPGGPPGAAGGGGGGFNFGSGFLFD

In assay [1] the target is T2, GST-Nv-NF-kB (Cys allele) (Nematostella vectensis, UniProt E5G601 2-411).
T2 sequence: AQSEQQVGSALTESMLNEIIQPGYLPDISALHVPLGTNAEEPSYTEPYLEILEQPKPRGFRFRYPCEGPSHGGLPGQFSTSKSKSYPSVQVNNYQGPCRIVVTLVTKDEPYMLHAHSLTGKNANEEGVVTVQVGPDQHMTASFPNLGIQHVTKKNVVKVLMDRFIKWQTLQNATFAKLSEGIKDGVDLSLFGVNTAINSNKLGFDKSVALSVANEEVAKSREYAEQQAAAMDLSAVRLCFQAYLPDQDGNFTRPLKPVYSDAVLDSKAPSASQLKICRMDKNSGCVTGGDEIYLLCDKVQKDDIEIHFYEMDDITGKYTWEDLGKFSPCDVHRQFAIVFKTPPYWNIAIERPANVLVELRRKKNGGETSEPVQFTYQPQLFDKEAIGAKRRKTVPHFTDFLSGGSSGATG

Another assay addresses T3, GST-Co-NF-kB (Capsaspora owczarzaki, UniProt F1ARL5 200-546).
T3 sequence: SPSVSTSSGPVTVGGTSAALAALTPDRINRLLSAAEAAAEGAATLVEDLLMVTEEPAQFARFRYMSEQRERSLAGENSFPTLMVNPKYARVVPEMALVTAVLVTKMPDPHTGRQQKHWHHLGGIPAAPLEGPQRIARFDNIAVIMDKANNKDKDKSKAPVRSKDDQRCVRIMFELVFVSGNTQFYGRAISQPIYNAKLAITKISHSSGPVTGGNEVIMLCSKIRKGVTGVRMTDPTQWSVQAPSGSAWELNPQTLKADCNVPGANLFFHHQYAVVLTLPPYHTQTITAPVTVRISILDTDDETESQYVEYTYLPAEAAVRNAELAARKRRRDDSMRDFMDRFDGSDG

For the next assay, the target named is T4, GST-Dm-Relish (Drosophila melanogaster, UniProt Q94527 99-473).
T4 sequence: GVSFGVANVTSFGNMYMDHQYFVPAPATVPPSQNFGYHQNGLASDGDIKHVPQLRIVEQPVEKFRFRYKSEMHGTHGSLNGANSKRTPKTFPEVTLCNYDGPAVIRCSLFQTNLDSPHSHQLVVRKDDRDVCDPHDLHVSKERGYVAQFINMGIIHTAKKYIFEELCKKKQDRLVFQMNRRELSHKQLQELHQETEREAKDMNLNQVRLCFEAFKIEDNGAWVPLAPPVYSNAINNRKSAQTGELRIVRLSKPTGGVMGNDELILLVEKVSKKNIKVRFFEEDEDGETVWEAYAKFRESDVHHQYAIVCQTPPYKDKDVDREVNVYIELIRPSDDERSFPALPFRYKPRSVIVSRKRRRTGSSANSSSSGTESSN

A further assay addresses T5, GST-Aq-NF-kB (Amphimedon queenslandica, UniProt A9Y5G7 2-389).
T5 sequence: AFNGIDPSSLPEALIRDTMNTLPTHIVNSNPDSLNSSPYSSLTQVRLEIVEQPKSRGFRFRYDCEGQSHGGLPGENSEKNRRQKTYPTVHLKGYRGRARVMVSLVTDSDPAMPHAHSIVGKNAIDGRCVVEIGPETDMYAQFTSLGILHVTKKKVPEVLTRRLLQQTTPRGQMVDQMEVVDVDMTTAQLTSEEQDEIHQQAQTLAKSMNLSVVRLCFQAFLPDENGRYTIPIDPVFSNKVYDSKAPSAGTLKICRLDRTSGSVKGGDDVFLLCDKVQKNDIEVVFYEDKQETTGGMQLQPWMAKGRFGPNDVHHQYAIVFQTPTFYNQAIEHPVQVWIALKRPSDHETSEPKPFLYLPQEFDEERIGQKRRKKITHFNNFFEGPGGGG

As for “CCGATTAACATCAAGAGTTTCCCTGATGTTAATCGGGTCTTGATTCGCTTGACGCTGCTG”, the binding signal with GST-Ap-NF-kB RHD was found to be 4.29 z-score; in assay [1] it was 5.34 z-score; in the assay with GST-Co-NF-kB, 3.98 z-score; with GST-Dm-Relish it was 2.43 z-score; in the assay with GST-Aq-NF-kB, 5.12 z-score.
In the same order, the values of “CCGATTAACATCATCAGGGGGGATGATGTTAATCGGGTCTTGATTCGCTTGACGCTGCTG” are 4.58 z-score, 4.51 z-score, 6.21 z-score, 4.27 z-score and 5.18 z-score.
Consider “CCGATTAACATCAAGAGACCCCCTGATGTTAATCGGGTCTTGATTCGCTTGACGCTGCTG”, for which the binding signal with GST-Ap-NF-kB RHD came to 5.03 z-score; in assay [1] it was 2.88 z-score; in the assay with GST-Co-NF-kB, 2.08 z-score; in the assay with GST-Dm-Relish, 3.99 z-score; with GST-Aq-NF-kB it was 3.76 z-score.
Turning to “CCGATTAACATCAGGGTTTTTTATGATGTTAATCGGGTCTTGATTCGCTTGACGCTGCTG”, the binding signal was 4.39 z-score with GST-Ap-NF-kB RHD; 5.06 z-score in assay [1]; 1.36 z-score in the assay with GST-Co-NF-kB; 5.89 z-score with GST-Dm-Relish; 6.24 z-score in the assay with GST-Aq-NF-kB.
Taken in the same sequence, the figures for “CCGATTAACATCAAGTTTACCCCTGATGTTAATCGGGTCTTGATTCGCTTGACGCTGCTG” were 3.21 z-score, 2.2 z-score, 6.61 z-score, 2.4 z-score and 2.91 z-score.
Taken in the same sequence, the figures for “CCGATTAACATCACTGGGAATTCTGATGTTAATCGGGTCTTGATTCGCTTGACGCTGCTG” were 3.23 z-score, 3.49 z-score, 3.79 z-score, 3.32 z-score and 2.67 z-score.
In the same order, the values of “CCGATTAACATCACCCCTCCCCGTGATGTTAATCGGGTCTTGATTCGCTTGACGCTGCTG” are 5.01 z-score, 3.48 z-score, 4.15 z-score, 3.47 z-score and 3.26 z-score.
For the sequence “CCGATTAACATCAGAATTGCCCCTGATGTTAATCGGGTCTTGATTCGCTTGACGCTGCTG”, the binding signal in the assay with GST-Ap-NF-kB RHD amounted to 2.58 z-score; in assay [1], 3.54 z-score; with GST-Co-NF-kB it was 1.95 z-score; with GST-Dm-Relish, 1.75 z-score; in the assay with GST-Aq-NF-kB, 3.86 z-score.
Taken in the same sequence, the figures for “CCGATTAACATCAGGGGACGGGATGATGTTAATCGGGTCTTGATTCGCTTGACGCTGCTG” were 4.78 z-score, 3.92 z-score, 2.14 z-score, 1.43 z-score and 3.92 z-score.
In the same order, the values of “CCGATTAACATCAGGGAACTCCATGATGTTAATCGGGTCTTGATTCGCTTGACGCTGCTG” are 2.66 z-score, 2.2 z-score, 1.5 z-score, 6.21 z-score and 3.71 z-score.
In the same order, the values of “CCGATTAACATCAGGGCGTCCCCTGATGTTAATCGGGTCTTGATTCGCTTGACGCTGCTG” are 6.5 z-score, 5.76 z-score, 2.03 z-score, 8.13 z-score and 7.89 z-score.
For the sequence “CCGATTAACATCAGGGAGTTACCTGATGTTAATCGGGTCTTGATTCGCTTGACGCTGCTG”, the binding signal with GST-Ap-NF-kB RHD is 4.03 z-score; in assay [1], 5.22 z-score; in the assay with GST-Co-NF-kB, 2.38 z-score; in the assay with GST-Dm-Relish, 7.17 z-score; with GST-Aq-NF-kB it was 7.22 z-score.
Turning to “CCGATTAACATCAGGGGAGGTACTGATGTTAATCGGGTCTTGATTCGCTTGACGCTGCTG”, the binding signal was determined as 4.21 z-score with GST-Ap-NF-kB RHD; 3.43 z-score in assay [1]; 3.96 z-score in the assay with GST-Co-NF-kB; 6.44 z-score with GST-Dm-Relish; 4.35 z-score in the assay with GST-Aq-NF-kB.
Take “CCGATTAACATCAGGGGCGCCCCTGATGTTAATCGGGTCTTGATTCGCTTGACGCTGCTG”: the binding signal in the assay with GST-Ap-NF-kB RHD worked out at 7.03 z-score; in assay [1] it was 5.37 z-score; with GST-Co-NF-kB, 3 z-score; with GST-Dm-Relish, 6.07 z-score; with GST-Aq-NF-kB, 8.59 z-score.
As to “CCGATTAACATCAATAAATACCCTGATGTTAATCGGGTCTTGATTCGCTTGACGCTGCTG”, the binding signal with GST-Ap-NF-kB RHD was found to be 3.73 z-score; in assay [1] it was 5.36 z-score; with GST-Co-NF-kB, 2.51 z-score; in the assay with GST-Dm-Relish it was 4.58 z-score; in the assay with GST-Aq-NF-kB, 4.69 z-score.
In the same order, the values of “CCGATTAACATCAAGGGAGTACCTGATGTTAATCGGGTCTTGATTCGCTTGACGCTGCTG” are 4.45 z-score, 2.9 z-score, 1.52 z-score, 3.08 z-score and 2.71 z-score.
In the same order, the values of “CCGATTAACATCAAACCCCCCCGTGATGTTAATCGGGTCTTGATTCGCTTGACGCTGCTG” are 6.76 z-score, 3.82 z-score, 5.57 z-score, 7 z-score and 4.9 z-score.
Turning to “CCGATTAACATCAGGGGGTGTTATGATGTTAATCGGGTCTTGATTCGCTTGACGCTGCTG”, the binding signal with GST-Ap-NF-kB RHD amounted to 4.69 z-score; in assay [1] it was 4.31 z-score; with GST-Co-NF-kB, 3.42 z-score; with GST-Dm-Relish it was 4.34 z-score; in the assay with GST-Aq-NF-kB, 5.4 z-score.
Consider “CCGATTAACATCAAGGGGGTGACTGATGTTAATCGGGTCTTGATTCGCTTGACGCTGCTG”, for which the binding signal with GST-Ap-NF-kB RHD turned out to be 4.68 z-score; in assay [1], 3.59 z-score; with GST-Co-NF-kB it was 3.04 z-score; with GST-Dm-Relish, 2.43 z-score; with GST-Aq-NF-kB, 4.26 z-score.
On to “CCGATTAACATCACCGATTTCCCTGATGTTAATCGGGTCTTGATTCGCTTGACGCTGCTG”, for which the binding signal with GST-Ap-NF-kB RHD was found to be 2.92 z-score; in assay [1], 3.79 z-score; with GST-Co-NF-kB, 3.27 z-score; with GST-Dm-Relish, 2 z-score; with GST-Aq-NF-kB, 2.57 z-score.
In the same order, the values of “CCGATTAACATCAACCCCCGGCTTGATGTTAATCGGGTCTTGATTCGCTTGACGCTGCTG” are 4.17 z-score, 2.37 z-score, 2.79 z-score, 4.35 z-score and 2.51 z-score.
Taken in the same sequence, the figures for “CCGATTAACATCAGGGGGTTAGATGATGTTAATCGGGTCTTGATTCGCTTGACGCTGCTG” were 3.78 z-score, 2.99 z-score, 1.94 z-score, 4.34 z-score and 3.58 z-score.
For the sequence “CCGATTAACATCAAGTCCCCCAATGATGTTAATCGGGTCTTGATTCGCTTGACGCTGCTG”, the binding signal in the assay with GST-Ap-NF-kB RHD is 4.26 z-score; in assay [1], 3.66 z-score; with GST-Co-NF-kB, 3.84 z-score; in the assay with GST-Dm-Relish, 2.8 z-score; with GST-Aq-NF-kB, 3.76 z-score.
As to “CCGATTAACATCAATTTTCCCAATGATGTTAATCGGGTCTTGATTCGCTTGACGCTGCTG”, the binding signal is 1.98 z-score with GST-Ap-NF-kB RHD; 3.86 z-score in assay [1]; 3.99 z-score in the assay with GST-Co-NF-kB; 1.29 z-score with GST-Dm-Relish; 2.61 z-score with GST-Aq-NF-kB.
For “CCGATTAACATCAAGTACTTCCCTGATGTTAATCGGGTCTTGATTCGCTTGACGCTGCTG”, the binding signal with GST-Ap-NF-kB RHD came out at 2.1 z-score; in assay [1] it was 2.22 z-score; with GST-Co-NF-kB it was 2.13 z-score; with GST-Dm-Relish it was 8.12 z-score; in the assay with GST-Aq-NF-kB, 3.13 z-score.
Taken in the same sequence, the figures for “CCGATTAACATCAAGGGGTCCCCTGATGTTAATCGGGTCTTGATTCGCTTGACGCTGCTG” were 5.55 z-score, 3.3 z-score, 1.66 z-score, 6.15 z-score and 4.02 z-score.
For the sequence “CCGATTAACATCAGGATCTCCCCTGATGTTAATCGGGTCTTGATTCGCTTGACGCTGCTG”, the binding signal in the assay with GST-Ap-NF-kB RHD was 7.91 z-score; in assay [1], 5.49 z-score; with GST-Co-NF-kB it was 4.26 z-score; in the assay with GST-Dm-Relish it was 5.64 z-score; in the assay with GST-Aq-NF-kB it was 6.38 z-score.
